The results in this text go back to PubChem BioAssay.

Each structure is given as a SMILES string. Unmarked numbers belong to inactive results. No rule for the calls is given here. Numbered stars: 1 amine (or outer) side, 2 acyl side, 3 side chain; on linkers, the order of the positions; unused ones are H or OH. Bridge positions count the residues as written; N and C are the ends. Square brackets hold non-standard residues; d marks the D form. Peptide text beside a SMILES is read from it. * marks the point of attachment. ξ: configuration not given here. ΔAla(Z-3-ureido) = NC(=O)N/C=C(\N)C(=O)O; X2 = NC1=NC(O)CC(C(N[*:1])C(=O)[*:2])N1; ξβ3hOrn = NCCCC(N)CC(=O)*; Dap = NC[CH](N)C(=O)O

The assay in a line: hESC survival regulators, cell-based (AID 493140).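 Also: cells exposed to compounds for four days before counting.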 The settings on record: human embryonic stem cell survival screen; active compounds read high.
Consider `NC(=O)c1ccc[n+]([C@H]2O[C@@H](COP(=O)([O-])OP(=O)(O)OC[C@H]3O[C@@H](n4cnc5c(N)ncnc54)C(O)[C@H]3O)C(O)[C@H]2O)c1` (some centres undefined), for which the survival is 4.5.

For `CCCCC/C=C\C\C=C/C=C/C=C/[C@@H](SCC(N)C(=O)O)[C@@H](O)CCCC(=O)O` (some centres undefined), the survival was 107.

As for `CCCCC[C@H](O)/C=C/C=C\C/C=C\CCCCC(=O)O`, the survival was 67.2.

Turning to `CCCCC/C=C\C\C=C/C=C/C=C/[C@@H](O)[C@@H](O)CCCC(=O)O`, the survival is 116.

Turning to `C[C@@]1(O)CCOC(=O)C1`, the survival was 4.42.

Turning to `C[N+](C)(CCCOc1ccccc1)c1ccccc1`, the survival is 5.92.

Consider `O=c1[nH]c(=O)n([C@H]2C[C@@H](O)[C@@H](CO)O2)cc1C(F)(F)F`, for which the survival was 0.583.

With `CC1O[C@@H](OC2/C=C/C=C/C=C/C=C/C[C@@H](C)OC(=O)/C=C/[C@H]3O[C@@H]3C[C@H](O)C[C@]3(O)C[C@H](O)[C@@H](C(=O)O)[C@H](C2)O3)C(O)C(N)[C@@H]1O` (some centres undefined), the survival was 28.2.

For the compound `CC(=O)CC(=O)[C@@]1(O)CC[C@H]2[C@@H]3C=C(C)C4=CC(=O)CC[C@@H]4[C@H]3CC[C@@]21C`, the survival was 10.6.

Take `Nc1ncc2[nH]cnc2n1`: the survival was 108.

Consider `CCCCCC#CC[C@@H](O)/C=C/C=C/C=C\[C@@H](O)CCCC(=O)O`, for which the survival is 71.7.

Take `CC(C)C[C@H](NC(=O)[C@H](CCC(=O)O)NC(=O)CNC(=O)c1ccc(/C=C/C(=O)O)cc1)C(N)=O`: the survival was 88.2.

For the compound `CC1(C)S[C@@H]2[C@H](NC(=O)C3(N)CCCCC3)C(=O)N2[C@H]1C(=O)O`, the survival is 3.83.

As for `NCCCC(N)CC(=O)NC1CNC(=O)C(C2CC(O)N=C(N)N2)NC(=O)/C(=C/NC(N)=O)NC(=O)C(CO)NC(=O)C(CO)NC1=O` (stereo not drawn) (ξβ3hOrn-[Dap]SS[ΔAla(Z-3-ureido)][X2]; lactam 1-C; configuration not given here), the survival was 10.8.

As for `C=C(C)[C@@H]1CC[C@]2(CO)CC[C@]3(C)[C@H](CC[C@@H]4[C@@]5(C)CCC(O)C(C)(C)[C@@H]5CC[C@]43C)[C@@H]12` (some centres undefined), the survival was 7.33.

On to `CCCCC/C=C\C=C\C(O)CCCCCCCC(=O)O` (centres undefined), for which the survival is 83.9.

Regarding `CCCCC/C=C\C[C@@H](O)/C=C/C=C/C=C/[C@@H](O)CCCC(=O)O`, the survival was 77.1.

For `CCCCC/C=C\C/C=C\C/C=C\C=C\C(O)CCCC(=O)O` (centres undefined), the survival was 122.

As to `CCCCC[C@H](O)/C=C/C=C\CCCCCCCCCC(=O)O`, the survival was 73.3.

`CO/N=C(/C(=O)N[C@@H]1C(=O)N2C(C(=O)[O-])=C(C[N+]3(C)CCCC3)CS[C@H]12)c1csc(N)n1`: the survival was 5.92.

With `CC(C)c1cc(/C=C(\C#N)C(=O)NCCCc2ccccc2)cc(C(C)C)c1O`, the survival was 124.

Consider `NCC1OC(O[C@@H]2C(O)[C@H](OC3C(O)C(N)CC(N)C3OC3OC(CO)C(O)C(O)C3N)O[C@@H]2CO)C(N)C(O)C1O` (some centres undefined), for which the survival is 5.75.

Turning to `CN(N=O)C(=O)NC1[C@@H](O)OC(CO)[C@@H](O)[C@H]1O` (some centres undefined), the survival was 8.42.

As to `CCC(C(=O)C(C)C(O)C(C)CCc1ccc(C)c(O)c1C(=O)O)[C@H]1O[C@](CC)([C@H]2CC[C@](O)(CC)[C@H](C)O2)C[C@@H]1C` (some centres undefined), the survival is 24.1.

For `CCCCC[C@H](O)/C=C/[C@@H]1[C@@H](CC(=O)CCC(=O)O)[C@@H](O)C[C@H]1O`, the survival was 104.

On to `CCCCCCCN[C@H]1CCC[C@@H]1CCCCCCC(=O)O`, for which the survival is 114.

As to `O=C(O)CCCC/C=C\C[C@@H](O)/C=C/C=C/C=C\[C@@H](O)CCCC(=O)O`, the survival was 96.1.

On to `CCCCC[C@H](O)/C=C/C=C\C/C=C\CCCCCCC(=O)O`, for which the survival was 102.

As for `CCCCC/C=C\C/C=C\C/C=C\CCCCCCC(=O)O[C@H](COCCCCCCCCCCCCCCCC)COP(=O)([O-])OCC[N+](C)(C)C`, the survival is 71.5.

Turning to `O=[N+]([O-])c1ccc(Oc2ccc(Br)cc2)c(C(O)[P+](=O)O)c1` (centres undefined), the survival was 83.4.

With `CCCCCCCCCCCCC/C=C/[C@@H](O)[C@@H](N)COP(=O)(O)O`, the survival was 87.9.

As for `Cc1cc(=O)c2c(O)c3c(O)cc(O)c4c5c(O)cc(O)c6c(O)c7c(=O)cc(C)c8c1c2c(c34)c(c65)c78`, the survival is 52.2.

Regarding `CCCCC[C@H](O)/C=C/C=C/C=C/[C@@H](O)C/C=C\CCCC(=O)O`, the survival is 92.6.

Regarding `CNC1C(O)C2O[C@H](OC3C(N)C[C@@H](N)C(O)[C@H]3O)C(N)C[C@H]2O[C@@H]1O[C@H]1OC(CO)[C@@H](N)[C@H](O)C1O` (some centres undefined), the survival was 10.6.

For `NC(=O)c1ncn([C@@H]2O[C@H](CO)[C@H](O)C2O)n1` (some centres undefined), the survival is 1.33.

On to `C[C@@H](O)CCC[C@H](O)/C=C/[C@@H]1[C@@H](C/C=C\CCCC(=O)O)[C@@H](O)C[C@H]1O`, for which the survival is 102.

`CCCCC[C@H](O)/C=C/C=C/C/C=C\CCCC(=O)O`: the survival is 94.8.

As to `COc1ccc2nccc(C(=O)O)c2c1`, the survival was 19.9.

Regarding `CCCCC[C@H](O)/C=C/C=C\C/C=C\C=C\[C@@H](O)CCCC(=O)O`, the survival was 103.
